Among the data in publication PMC8384837, “Expanding the binding specificity for RNA recognition by a PUF domain” are binding signal values, retold here.

Common to all, as to assay: yeast three-hybrid, YBZ-1, SC-Leu-His + 0.5 mM 3-AT, 4 days
Common to all, as to conditions: tags: N-Gal4 AD-HA kept; label: inside an RPR1-promoter hybrid RNA with tandem MS2 sites; ssRNA

One assay concerns the target PUM1 PUF domain R3-YRQ (Homo sapiens, UniProt Q14671 828-1176, C935Y). Summed up: (§1)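 A centromeric plasmid in strain YBZ-1 co-expressed Pumilio-1 PUF domain libraries, randomized at the three base-contacting residues of each repeat, with matching RNA elements; the strain carries a LexA–MS2 coat fusion and a HIS3 reporter. After four days on SC-Leu (input) or SC-Leu-His + 0.5 mM 3-AT (selection), the repeat regions were PCR-amplified and Illumina-sequenced. The interaction score is the log change in variant frequency from input to selection, using log2 and a pseudocount of 1 where absent.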

A further assay deals with PUM1 PUF domain R3-FCL (Homo sapiens, UniProt Q14671 828-1176, C935F;R936C;Q939L). Summed up: as §1
The target in the next assay is PUM1 PUF domain R3-LRG (Homo sapiens, UniProt Q14671 828-1176, C935L;Q939G). Summed up:
as §1

The target in the next assay is PUM1 PUF domain R1-KSA (Homo sapiens, UniProt Q14671 828-1176, S863K;R864S;Q867A). Put shortly:
as §1

The target in the next assay is PUM1 PUF domain R4-SPI (Homo sapiens, UniProt Q14671 828-1176, N971S;H972P;Q975I). Summed up:
as §1

A further assay deals with PUM1 PUF domain R4-GNG (Homo sapiens, UniProt Q14671 828-1176, N971G;H972N;Q975G). Summed up: as §1
Chain of PUM1 PUF domain R4-GNG (Q14671 828-1176 N971G/H972N/Q975G): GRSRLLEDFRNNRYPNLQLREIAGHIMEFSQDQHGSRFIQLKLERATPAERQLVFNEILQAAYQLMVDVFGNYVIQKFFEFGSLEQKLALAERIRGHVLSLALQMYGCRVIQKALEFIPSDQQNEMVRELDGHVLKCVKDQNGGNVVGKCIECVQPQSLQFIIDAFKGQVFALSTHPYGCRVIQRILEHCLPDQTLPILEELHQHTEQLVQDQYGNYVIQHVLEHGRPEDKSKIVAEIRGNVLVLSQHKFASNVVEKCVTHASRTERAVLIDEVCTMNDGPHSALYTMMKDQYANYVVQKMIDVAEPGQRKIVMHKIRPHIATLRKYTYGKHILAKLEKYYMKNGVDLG
A further assay has as its target PUM1 PUF domain R5-KRC (Homo sapiens, UniProt Q14671 828-1176, C1007K;Q1011C). Put shortly:
as §1

In a further assay the target is PUM1 PUF domain R5-HRS (Homo sapiens, UniProt Q14671 828-1176, C1007H;Q1011S). Summed up:
as §1

A further assay deals with T1, PUM1 PUF domain R6-VYE (Homo sapiens, UniProt Q14671 828-1176, N1043V;Q1047E).
T1 sequence: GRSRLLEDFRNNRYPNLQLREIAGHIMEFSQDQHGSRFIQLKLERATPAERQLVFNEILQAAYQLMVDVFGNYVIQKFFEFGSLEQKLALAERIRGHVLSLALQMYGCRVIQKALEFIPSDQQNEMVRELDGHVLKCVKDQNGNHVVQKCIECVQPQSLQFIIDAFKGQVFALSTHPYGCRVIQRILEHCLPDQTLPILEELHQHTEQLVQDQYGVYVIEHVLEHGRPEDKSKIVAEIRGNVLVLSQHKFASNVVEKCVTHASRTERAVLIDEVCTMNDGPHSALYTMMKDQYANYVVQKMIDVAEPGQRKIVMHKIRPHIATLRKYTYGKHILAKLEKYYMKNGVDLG
Put shortly:
as §1

The next assay deals with PUM1 PUF domain R7-RSS (Homo sapiens, UniProt Q14671 828-1176, S1079R;N1080S;E1083S). Summed up: as §1
Another assay addresses PUM1 PUF domain R7-LYG (Homo sapiens, UniProt Q14671 828-1176, S1079L;N1080Y;E1083G). Put shortly: as §1
The target in a further assay is PUM1 PUF domain R8-RHL (Homo sapiens, UniProt Q14671 828-1176, N1122R;Y1123H;Q1126L). Put shortly:
as §1

In another assay the target is PUM1 PUF domain R8-PWL (Homo sapiens, UniProt Q14671 828-1176, N1122P;Y1123W;Q1126L). Put shortly:
as §1

A further assay has as its target PUM1 PUF domain R3-DHR (Homo sapiens, UniProt Q14671 828-1176, C935D;R936H;Q939R). Put shortly:
as §1

Another assay has as its target PUM1 PUF domain R3-SRH (Homo sapiens, UniProt Q14671 828-1176, C935S;Q939H). Put shortly: as §1
A further assay addresses PUM1 PUF domain R4-GMC (Homo sapiens, UniProt Q14671 828-1176, N971G;H972M;Q975C). Put shortly:
as §1

For a further assay, the target named is PUM1 PUF domain R4-WAK (Homo sapiens, UniProt Q14671 828-1176, N971W;H972A;Q975K). Summed up:
as §1

For the next assay, the target named is PUM1 PUF domain R3-KPS (Homo sapiens, UniProt Q14671 828-1176, C935K;R936P;Q939S). Summed up: as §1
In the next assay the target is PUM1 PUF domain R5-WWW (Homo sapiens, UniProt Q14671 828-1176, C1007W;R1008W;Q1011W). Summed up: as §1
For the next assay, the target named is PUM1 PUF domain R5-SVT (Homo sapiens, UniProt Q14671 828-1176, C1007S;R1008V;Q1011T). Put shortly: as §1

Chain of PUM1 PUF domain R5-KRC (Q14671 828-1176 C1007K/Q1011C): as the sequence (Q14671 828-1176 N971G/H972N/Q975G) above, with G144N, N145H, G148Q, C180K, Q184C counted along it
Chain of PUM1 PUF domain R5-HRS (Q14671 828-1176 C1007H/Q1011S): as the sequence (Q14671 828-1176 N971G/H972N/Q975G) above, with G144N, N145H, G148Q, C180H, Q184S counted along it

Consider “GGCUAGAACUAGUGGAUCCCCCGGCGCCCGGCGGCUCGAGCCCGGGUAAGUGUAAGUAGUCUGCAUGCCGCCGGGCGCCAUGCCUGCAGGUCGACUCUAGAAAACAUG”, for which the binding signal with PUM1 PUF domain R3-YRQ was 3.31 log2 enrichment (interaction score); with PUM1 PUF domain R3-FCL, 4.28 log2 enrichment (interaction score); with PUM1 PUF domain R3-LRG, 3.85 log2 enrichment (interaction score).
“GGCUAGAACUAGUGGAUCCCCCGGCGCCCGGCGGCUCGAGCCCGGGUAAGUGUAAAUCGUCUGCAUGCCGCCGGGCGCCAUGCCUGCAGGUCGACUCUAGAAAACAUG”: the binding signal with PUM1 PUF domain R1-KSA is 3.27 log2 enrichment (interaction score).
In the case of “GGCUAGAACUAGUGGAUCCCCCGGCGCCCGGCGGCUCGAGCCCGGGUAAGUGUACAUAGUCUGCAUGCCGCCGGGCGCCAUGCCUGCAGGUCGACUCUAGAAAACAUG”, the binding signal is 0.54 log2 enrichment (interaction score) with PUM1 PUF domain R4-SPI and 2.39 log2 enrichment (interaction score) with PUM1 PUF domain R4-GNG.
As for “GGCUAGAACUAGUGGAUCCCCCGGCGCCCGGCGGCUCGAGCCCGGGUAAGUGUUAAUAGUCUGCAUGCCGCCGGGCGCCAUGCCUGCAGGUCGACUCUAGAAAACAUG”, the binding signal with PUM1 PUF domain R5-KRC was 3.89 log2 enrichment (interaction score); with PUM1 PUF domain R5-HRS it was 4.01 log2 enrichment (interaction score).
Turning to “GGCUAGAACUAGUGGAUCCCCCGGCGCCCGGCGGCUCGAGCCCGGGUAAGUGGAAAUAGUCUGCAUGCCGCCGGGCGCCAUGCCUGCAGGUCGACUCUAGAAAACAUG”, the binding signal in the assay with PUM1 PUF domain R6-VYE was 2.43 log2 enrichment (interaction score).
Same read-out and setting: the result for “GGCUAGAACUAGUGGAUCCCCCGGCGCCCGGCGGCUCGAGCCCGGGUAAGUGAAAAUAGUCUGCAUGCCGCCGGGCGCCAUGCCUGCAGGUCGACUCUAGAAAACAUG” reads 7.22 log2 enrichment (interaction score).
For “GGCUAGAACUAGUGGAUCCCCCGGCGCCCGGCGGCUCGAGCCCGGGUAAGUUUAAAUAGUCUGCAUGCCGCCGGGCGCCAUGCCUGCAGGUCGACUCUAGAAAACAUG”, the binding signal with PUM1 PUF domain R7-RSS was 2.76 log2 enrichment (interaction score).
As for “GGCUAGAACUAGUGGAUCCCCCGGCGCCCGGCGGCUCGAGCCCGGGUAAGUCUAAAUAGUCUGCAUGCCGCCGGGCGCCAUGCCUGCAGGUCGACUCUAGAAAACAUG”, the binding signal with PUM1 PUF domain R7-LYG was 2.93 log2 enrichment (interaction score); with PUM1 PUF domain R7-RSS, 1.34 log2 enrichment (interaction score).
With “GGCUAGAACUAGUGGAUCCCCCGGCGCCCGGCGGCUCGAGCCCGGGUAAGUGUAAAUAGUCUGCAUGCCGCCGGGCGCCAUGCCUGCAGGUCGACUCUAGAAAACAUG”, the binding signal in the assay with PUM1 PUF domain R8-RHL is 3.23 log2 enrichment (interaction score); in the assay with PUM1 PUF domain R8-PWL it was 2.93 log2 enrichment (interaction score); with PUM1 PUF domain R5-KRC it was 2.12 log2 enrichment (interaction score); in the assay with PUM1 PUF domain R4-GNG it was 1.49 log2 enrichment (interaction score); in the assay with PUM1 PUF domain R3-DHR, 3.23 log2 enrichment (interaction score); with PUM1 PUF domain R3-SRH it was 4.37 log2 enrichment (interaction score).
For “GGCUAGAACUAGUGGAUCCCCCGGCGCCCGGCGGCUCGAGCCCGGGUAAGUGUCAAUAGUCUGCAUGCCGCCGGGCGCCAUGCCUGCAGGUCGACUCUAGAAAACAUG”, the binding signal was 3.63 log2 enrichment (interaction score) with PUM1 PUF domain R5-KRC and 2.88 log2 enrichment (interaction score) in the assay with PUM1 PUF domain R5-HRS.
On to “GGCUAGAACUAGUGGAUCCCCCGGCGCCCGGCGGCUCGAGCCCGGGUAAGUGUAUAUAGUCUGCAUGCCGCCGGGCGCCAUGCCUGCAGGUCGACUCUAGAAAACAUG”, for which the binding signal in the assay with PUM1 PUF domain R4-GMC is 3.12 log2 enrichment (interaction score); in the assay with PUM1 PUF domain R4-SPI it was 2.21 log2 enrichment (interaction score); with PUM1 PUF domain R4-GNG it was 3.28 log2 enrichment (interaction score); in the assay with PUM1 PUF domain R4-WAK it was 2.71 log2 enrichment (interaction score).
Consider “GGCUAGAACUAGUGGAUCCCCCGGCGCCCGGCGGCUCGAGCCCGGGUAAGCGUAAAUAGUCUGCAUGCCGCCGGGCGCCAUGCCUGCAGGUCGACUCUAGAAAACAUG”, for which the binding signal is 5.48 log2 enrichment (interaction score) in the assay with PUM1 PUF domain R8-RHL and 3.61 log2 enrichment (interaction score) with PUM1 PUF domain R8-PWL.
For “GGCUAGAACUAGUGGAUCCCCCGGCGCCCGGCGGCUCGAGCCCGGGUAAGUGUAAUUAGUCUGCAUGCCGCCGGGCGCCAUGCCUGCAGGUCGACUCUAGAAAACAUG”, the binding signal is 3.86 log2 enrichment (interaction score) in the assay with PUM1 PUF domain R3-KPS and 0.54 log2 enrichment (interaction score) with PUM1 PUF domain R3-LRG.
With “GGCUAGAACUAGUGGAUCCCCCGGCGCCCGGCGGCUCGAGCCCGGGUAAGUGUGAAUAGUCUGCAUGCCGCCGGGCGCCAUGCCUGCAGGUCGACUCUAGAAAACAUG”, the binding signal was 3.25 log2 enrichment (interaction score) in the assay with PUM1 PUF domain R5-WWW, 1.03 log2 enrichment (interaction score) in the assay with PUM1 PUF domain R5-KRC, 3.92 log2 enrichment (interaction score) with PUM1 PUF domain R5-SVT and 0.46 log2 enrichment (interaction score) in the assay with PUM1 PUF domain R5-HRS.
